# Values without a mark were called inactive. The source made the active and inactive calls. Unless noted, no stated cut-off is given here; in the data, active means inhibition above about 36%; inactive means the rest.
# Key:
# [1] = system: transactivating tegument protein VP16 (Human herpesvirus 1); assay: VP16 transactivation reporter inhibitors, counter-screen for SRC2 inhibitor project, cell-based, luminescence, single concentration (AID 652007); details: cell-based VP16 transactivation luciferase reporter, at 8.9 µM, hits give high values
# [2] = molecular target: Nuclear receptor coactivator 2 (Homo sapiens) (UniProt Q15596); assay: SRC2 coactivator transcriptional activity inhibitors, confirmation, cell-based, luminescence, HEK293, triplicate (AID 652008;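 active means mean inhibition above 46.5%, the solvent-only control mean plus 3 SD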;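 further: 0% = DMSO-treated cells and 100% = Gossypol at 36 µM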); details: HEK293 GAL4-SRC2 luciferase reporter, at 8.9 µM, hits give high values
# Chain of Nuclear receptor coactivator 2 (Homo sapiens) (Q15596 whole entry, looked up, the tested form may be a part): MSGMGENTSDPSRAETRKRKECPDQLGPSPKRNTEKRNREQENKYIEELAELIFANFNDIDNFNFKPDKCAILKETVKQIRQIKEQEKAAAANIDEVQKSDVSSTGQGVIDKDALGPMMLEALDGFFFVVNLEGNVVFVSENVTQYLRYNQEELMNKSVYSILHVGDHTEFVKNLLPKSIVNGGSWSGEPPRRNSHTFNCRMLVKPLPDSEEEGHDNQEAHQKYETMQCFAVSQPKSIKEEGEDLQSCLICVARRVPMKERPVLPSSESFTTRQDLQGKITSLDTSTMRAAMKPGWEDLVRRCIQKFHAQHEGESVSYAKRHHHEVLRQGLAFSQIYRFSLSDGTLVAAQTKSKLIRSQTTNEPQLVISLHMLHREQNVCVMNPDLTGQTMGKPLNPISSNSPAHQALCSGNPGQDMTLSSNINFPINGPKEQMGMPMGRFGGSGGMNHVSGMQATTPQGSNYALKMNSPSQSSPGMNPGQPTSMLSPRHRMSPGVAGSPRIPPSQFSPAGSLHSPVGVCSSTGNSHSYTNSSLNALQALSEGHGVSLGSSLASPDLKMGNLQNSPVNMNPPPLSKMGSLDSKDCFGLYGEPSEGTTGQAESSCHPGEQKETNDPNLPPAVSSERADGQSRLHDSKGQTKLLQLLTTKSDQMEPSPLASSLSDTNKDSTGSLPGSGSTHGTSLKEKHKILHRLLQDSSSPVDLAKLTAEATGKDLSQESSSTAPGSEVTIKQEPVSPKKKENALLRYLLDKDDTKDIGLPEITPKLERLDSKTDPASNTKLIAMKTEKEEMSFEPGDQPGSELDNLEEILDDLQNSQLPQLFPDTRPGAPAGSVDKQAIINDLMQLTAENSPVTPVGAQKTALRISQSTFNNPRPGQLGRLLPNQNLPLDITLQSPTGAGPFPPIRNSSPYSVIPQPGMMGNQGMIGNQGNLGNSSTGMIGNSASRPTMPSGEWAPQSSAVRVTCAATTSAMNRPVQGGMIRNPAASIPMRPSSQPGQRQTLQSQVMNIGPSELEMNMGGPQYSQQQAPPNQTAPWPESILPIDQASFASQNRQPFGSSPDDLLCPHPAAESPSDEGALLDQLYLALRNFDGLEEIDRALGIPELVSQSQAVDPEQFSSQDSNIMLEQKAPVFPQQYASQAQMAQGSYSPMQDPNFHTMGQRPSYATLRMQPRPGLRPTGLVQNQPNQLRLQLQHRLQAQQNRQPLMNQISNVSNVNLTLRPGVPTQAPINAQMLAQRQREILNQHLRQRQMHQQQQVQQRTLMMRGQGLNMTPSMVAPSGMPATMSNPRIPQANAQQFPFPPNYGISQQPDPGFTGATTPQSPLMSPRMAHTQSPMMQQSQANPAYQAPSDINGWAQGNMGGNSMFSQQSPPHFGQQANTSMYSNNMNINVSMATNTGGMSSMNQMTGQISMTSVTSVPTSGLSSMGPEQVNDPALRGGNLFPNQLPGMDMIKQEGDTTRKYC
Structure (SMILES),inhibition [1],inhibition [2]
COC(=O)c1ccc(/C=C2/SC(=S)N(CCCC(=O)Nc3ccc(O)cc3)C2=O)cc1,15.8%,7.74%
O=C(N/N=C\c1cc(Br)c(Br)o1)C1COc2ccccc2O1 (stereo unspecified),-16.1%,-4.84%
COc1ccc(C)cc1Nc1n[n+](-c2ccccc2)c(-c2c(Cl)cccc2Cl)s1,19.4%,22.7%
Cn1cnnc1SCC(=O)NC1CCCC1,-4.24%,-19.9%
CC(NC(=O)CCc1nnc(-c2ccc(-c3ccccc3)cc2)o1)c1nc2ccccc2[nH]1 (stereo unspecified),15.2%,55.9% (active)
CC(C)(C)c1ccc(-c2n[nH]c(=S)n2C2CCCC2)cc1,1.72%,3.48%
Nc1nc(-c2ccccc2)c(N=Nc2cccnc2)s1,5.71%,11.2%
CCn1cc(S(=O)(=O)Nc2ccc3c(c2)OCCO3)cn1,-3.8%,48.4% (active)
N#CC1C=Cc2c(ccc3ccccc23)N1C(=O)c1ccccc1 (stereo unspecified),-39.9%,56.4% (active)
Cc1ccc(S(=O)(=O)N2CCC(C(=O)Nc3ccc(S(=O)(=O)N4CCOCC4)cc3)CC2)cc1,8%,30.2%
Cc1nnc(NC(=O)c2nc(S(=O)(=O)Cc3ccccc3C)ncc2Cl)s1,42% (active),49.7% (active)
CN(c1ccccc1)S(=O)(=O)c1ccc(C(=O)NCc2ccccc2CN2CCCC2)cc1,-19.8%,-25.8%
O=C(NC(=O)c1ccccc1)Nc1ccccn1,4.41%,54.8% (active)
CCn1nc(C)cc1-c1nnc(Sc2ncc([N+](=O)[O-])s2)n1C,85.2% (active),93.9% (active)
N#CCCN(C(=O)COC(=O)C1CCN(S(=O)(=O)c2ccccc2C(F)(F)F)CC1)c1ccccc1,0.12%,11.1%
O=C(CN1C(=O)c2ccccc2S1(=O)=O)c1ccccc1Cl,37.8% (active),68.9% (active)
Cc1nc(S(=O)(=O)N(C)c2ccccc2)c(C#N)c(C)c1Cl,3.59%,40.9%

Structure (SMILES),inhibition [1],inhibition [2]
CCOc1ccc(-c2cc(CCCC(=O)NCCc3ccc(OC)c(OC)c3OC)no2)cc1,12.8%,34.7%
CC(C(=O)NC(C)(C)C)N(C(=O)CS(=O)CC(=O)Nc1ccc(F)cc1)c1ccccc1F (stereo unspecified),2.18%,-14.3%
CCOC(=O)c1c(C)[nH]c(C)c1C(=O)COC(=O)c1ccccc1O,2.18%,20.3%
O=C(/C=C/c1cccnc1)/C=C/c1cccnc1,77.1% (active),5.81%
COc1ccc(C(=O)C(CN2CCCC2)c2ccccc2)cc1 (stereo unspecified),0.75%,40.2%
COc1ccc(OCC(=O)Nc2ccc3c(c2)C(=O)NC3=O)cc1,-1.89%,-9.88%
CC(OC(=O)CN1C(=O)NC2(CCCC2)C1=O)c1ccc(F)cc1 (stereo unspecified),-16.9%,-26.5%
CC(C)(C)NC(=O)COC(=O)c1snc(C(=O)NC2CCCCC2)c1N,-7.99%,8.82%
CCOC(=O)[C@]12CCC=C1N(CCC1=CCCCC1)C(=O)[C@H](CC(=O)N1CCC(c3ccccc3)CC1)C2,1.35%,-24.7%
CCOc1ccc2oc(C(=O)NCc3ccccc3CN3CCCC3)c(C)c2c1,-10.5%,-12.9%
O=S(=O)(O)Sc1ccccc1,-0.6%,4.75%
COc1ccc(S(=O)(=O)n2ccc(-c3ccc(OCCN(C)c4ccccn4)cc3)n2)cc1,3.56%,30.2%
C=CCOc1ccccc1CN1CCC(Cc2ccccc2)CC1,8.57%,-13.5%
Cc1cccc(C(=O)O/N=C(\N)c2ccccn2)c1,-73.6%,-81.6%
N=c1c2c3c(sc2ncn1N)CCCCC3,2.99%,-23.5%
COC(=O)c1ccc2c(=O)[nH]c(COC(=O)c3[nH]c(C)c(C(C)=O)c3C)nc2c1,-18.3%,12.3%

# Source: PubChem BioAssay
